{"source": "PubChem BioAssay (EPA / NIEHS)", "note": "Inconclusive results are not listed. More than one record can exist for a structure, and the calls need not agree. Calls of active or inactive are those of the source. Rule for the calls: active = hit-call score of the fitted dose curve at least 0.9, where 1 is the maximum; inconclusive = response in the unintended direction; inactive = score below 0.9.", "data": [{"system": "turtle Thyroid Hormone Receptor, alpha (TRa), gene 101949057", "experiment": "ATG_trTRa_XSP2: Attagene TRANS-FACTORIAL Multi-Species (XSP1) HepG2 Assay for turtle Thyroid Hormone Receptor, alpha (TRa) (AID 2283834);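 note: hits raise reporter mRNA over the DMSO baseline so AC50 marks activators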", "protocol": "ATG_XSP2_multi-species_TRANS is a cell-based, multiplexed assay created by modifying the existing Attagene TRANS-FACTORIAL system to include a panel of nuclear receptors from some or all the following species: human (Homo sapiens), mouse (Mus musculus), frog (Xenopus laevis), zebrafish (Danio rerio), chicken (Gallus gallus), and turtle (Chrysemys picta). The ECOTOX-FACTORIAL format uses HepG2, a human liver cell line, with measurements taken at 24 hours after chemical dosing in a 24-well plate. Xsp2 included 3 nM 6-alpha-fluorotestosterone and 1.5 nM norgestrel to stimulate the androgen receptor.ATG_trTRa_XSP2 is one of 29 assay components measured or calculated from the ATG_XSP2_multi-species_TRANS assay. It is designed to make measurements of mRNA induction, a form of inducible reporter, as detected with fluorescence intensity signals by Reverse transcription polymerase chain reaction (RT-PCR) and Capillary electrophoresis technology.The assay endpoint ATG_trTRa_XSP2 was analyzed in the positive analysis fitting direction relative to DMSO as the negative control and baseline of activity. Using a type of inducible reporter, measures of mRNA for gain-of-signal activity can be used to understand the reporter gene at the transcription factor-level as they relate to the gene TR. Furthermore, this assay endpoint can be referred to as a primary readout, because this assay has produced multiple assay endpoints where this one serves a reporter gene function. To generalize the intended target to other relatable targets, this assay endpoint is annotated to the nuclear receptor intended target family, where the subfamily is non-steroidal.\nHuman liver HepG2 cells are transiently transfected with multiple reporter transcription units (MRTUs) in 6-well plates using FuGene 6 reagent (Roche; 3 ml FuGene/1 mg DNA). The MRTU constructs are regulated by a cis-regulating element (promoter). […] A major difference between the CIS and TRANS system is that in CIS activities of endogenous TFs are measured, whereas the TRANS assay evaluates changes in activities of exogenous, chimeric NR-Gal4 proteins. […] At the end of 24 hour incubation, total RNA was isolated using TriZol reagent (Invitrogen). The isolated RNA is then reverse-transcribed using oligo(dT) primer and Mo-MLV reverse transcriptase (Invitrogen) with DNAse I (Ambion) treatment for 30 min. The one-tenth of the produced cDNA was amplified by PCR using Taq DNA polymerase (Invitrogen) and two reporter sequence-specific primers. The PCR products were fluorescently labeled by primer extension with 6-arboxyfluorescein (6-FAM) 5'-labeled reporter sequence-specific primer (2 min at 95 C, 20 s at 68 C and 10 min at 72 C) and these products were digested with 5U of HpaI (New England Biolabs) for 2h at 37 C. The fragments were purified using Qiaquick PCR columns (Qiagen), analyzed on an ABI 3130xL genetic analyzer (Applied Biosystems) with peak positions identified by using a set of X-rhodamine (ROX)-labeled MapMarker1000 molecular weight standards (BioVentures). The raw capillary electrophoresis data was processed using Attagraph software (Attagene).", "values": [{"molecule": "O=S(=O)(c1ccc(Cl)cc1)c1ccc(Cl)cc1", "outcome": "inactive"}, {"molecule": "Oc1ccc(-c2ccccc2)cc1", "outcome": "inactive"}, {"molecule": "CC(C)C1CCC(Cc2ccc(Cl)cc2)C1(O)Cn1cncn1", "note": "(stereo unspecified)", "outcome": "inactive"}, {"molecule": "Oc1c(I)cc(I)cc1I", "outcome": "inactive"}, {"molecule": "COP(=O)(OC)O/C(=C\\Cl)c1cc(Cl)c(Cl)cc1Cl", "outcome": "inactive"}, {"molecule": "C[C@]12CC[C@H](O)CC1=CC[C@@H]1[C@@H]2CC[C@]2(C)C(=O)CC[C@@H]12", "outcome": "inactive"}, {"molecule": "CC(C)(C)c1cc(O)ccc1O", "outcome": "inactive"}, {"molecule": "O=C1C2(Cl)C3(Cl)C4(Cl)C(Cl)(Cl)C5(Cl)C3(Cl)C1(Cl)C5(Cl)C24Cl", "note": "(stereo unspecified)", "outcome": "inactive"}, {"molecule": "C[C@]12CCC(=O)C[C@@H]1CC[C@@H]1[C@@H]2CC[C@]2(C)[C@@H](O)CC[C@@H]12", "outcome": "inactive"}, {"molecule": "CC1(C)CCC(Cc2ccc(Cl)cc2)C1(O)Cn1cncn1", "note": "(stereo unspecified)", "outcome": "inactive"}, {"molecule": "Clc1ccc(C2(Cn3cncn3)CC(Br)CO2)c(Cl)c1", "note": "(stereo unspecified)", "outcome": "inactive", "AC50": "26.9 µM (active)"}, {"molecule": "CC(C)(C)CC(C)(C)c1ccc(O)cc1", "outcome": "inactive"}, {"molecule": "C[C@H]1CCCC(=O)CCC/C=C/c2cc(O)cc(O)c2C(=O)O1", "outcome": "inactive"}, {"molecule": "CC12CC1(C)C(=O)N(c1cc(Cl)cc(Cl)c1)C2=O", "note": "(stereo unspecified)", "outcome": "inactive"}, {"molecule": "CC(=O)C=C(C)C", "outcome": "inactive"}]}]}
